# In PubChem BioAssay:
# Active and inactive are the calls of the source.
# Columns and labels:
# [1] = system: Plasmodium falciparum Sir2 (PF13_0152, Sir2A); experiment: Plasmodium falciparum Sir2A binding compounds – biochemical, small-molecule microarray, 635 nm fluorescence, primary screen (AID 1098); settings: fluorescence 635 nm, higher = more signal;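 further: score merges spot fluorescence intensity with its signal-to-noise ratio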
# [2] = probe aDKK1 binding to arrayed compounds – biochemical, biotinylated probe, 635/667 nm fluorescence, primary screen (AID 1099); settings: small-molecule microarray, higher = more signal;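 further: score merges 667nm spot fluorescence with signal to noise across triplicate slides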
# [3] = probe aCHRDL2 binding to arrayed compounds – biochemical, biotinylated probe, 635/667 nm fluorescence, primary screen (AID 1100); settings: small-molecule microarray, higher = more signal
# [4] = change in splice reporter luminescence, either direction, cell-based, HEK293, spliceosome inhibition project, primary screen (AID 1101); settings: HEK293 splicing luciferase reporter, 24 h, higher = more signal, called active from +8 up or from −8 down;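 further: HEK293 cells carrying a splicing-competent luciferase reporter gene; test concentration not given here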
# [5] = molecular target: Fibroblast growth factor 10 (Homo sapiens) (UniProt O15520); experiment: compounds binding fibroblast growth factor 10 – biochemical, small-molecule microarray, 635 nm fluorescence, primary screen (AID 1102); settings: FGF10 binding, fluorescence 635 nm, higher = more signal
# [6] = system: glycogen synthase kinase-3 (GSK3A per assay name; protocol says GSK3B); experiment: compounds binding glycogen synthase kinase-3 – biochemical, small-molecule microarray, 635 nm fluorescence, GSK3A, primary screen (AID 1103); settings: fluorescence 635 nm, higher = more signal; further: the record names both GSK3A and GSK3B
# [7] = molecular target: Epidermal growth factor receptor (Homo sapiens) (UniProt P00533); experiment: compounds binding epidermal growth factor receptor – biochemical, small-molecule microarray, 635 nm fluorescence, primary screen (AID 1104); settings: EGFR binding, higher = more signal;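 further: score merges 667 nm emission intensity with spot signal to noise over triplicate slides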
# [8] = molecular target: Follistatin-related protein 3 (Homo sapiens) (UniProt O95633); experiment: compounds binding follistatin-related protein 3 – biochemical, small-molecule microarray, 635 nm fluorescence, primary screen (AID 1105); settings: FSTL3 binding, higher = more signal;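 further: score merges emission near 667 nm and signal to noise per printed spot across three slides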
# [9] = molecular target: Dickkopf-related protein 1 (Homo sapiens) (UniProt O94907); experiment: small molecules binding DKK1 protein – biochemical, small-molecule microarray, 635 nm fluorescence scan, primary screen (AID 1106); settings: higher = more signal;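 further: score merges emission near 667 nm with signal to noise over three replicate slides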
# [10] = system: Inhibin beta A chain (activin A); experiment: small molecules binding activin A – biochemical, small-molecule microarray, 635 nm fluorescence scan, primary screen (AID 1107); settings: INHBA, higher = more signal;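 further: mouse activin A protein probed at 4.33 µg/mL on printed slides; score merges bound-protein fluorescence near 667 nm with spot signal-to-noise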
# [11] = system: Human papillomavirus type 1a protein E7 (residues 44-93); experiment: small molecules binding HPV E7 44-93 – biochemical, small-molecule microarray, residues 44-93, 635 nm fluorescence, primary screen (AID 1108); settings: fluorescence 635 nm, higher = more signal;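 further: E7 fragment applied at 1 µg/mL in TBST for 1 h at 4 C; score combines spot fluorescence with its signal to noise ratio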
# [12] = hepatitis C replication reporter changes, two-sided – Huh7 cells, luciferase reporter, HCV replication inhibitor project, primary screen (AID 1109); settings: Huh7 HCV replicon luciferase reporter, 48 h; higher = more signal;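 further: huh7 hepatoma cells harbouring a luciferase neomycin HCV replicon reporter; luciferase luminescence as measure of HCV replicon replication; test concentration not given here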
# [13] = molecular target: Left-right determination factor 2 (Homo sapiens) (UniProt O00292); experiment: small molecules binding LEFTY2 protein – biochemical, small-molecule microarray, 635 nm fluorescence scan, primary screen (AID 1110); settings: higher = more signal
# [14] = molecular target: Calmodulin-1 (Homo sapiens) (UniProt P0DP23); experiment: small molecules binding calmodulin-1 with EGTA – biochemical, small-molecule microarray, Cy5-labelled CALM1, profiling panel (AID 1111); settings: Cy5-CALM1 binding fluorescence, higher = more signal;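 further: labelled calmodulin applied in Tris saline Tween buffer holding calcium plus EGTA and DTT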
# [15] = molecular target: Calmodulin-1 (Homo sapiens) (UniProt P0DP23); experiment: small molecules binding Ca-loaded calmodulin-1 – biochemical, small-molecule microarray, Cy5-labelled CALM1, plus calcium, artefact control for SMM control-protein annotation, profiling panel (AID 1112); settings: Cy5-CALM1 binding fluorescence, higher = more signal;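 further: score merges spot fluorescence with signal to noise from triplicate slides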
# [16] = probe aWnt5a binding to arrayed compounds – biochemical, biotinylated probe, 635/667 nm fluorescence, primary screen (AID 1113); settings: small-molecule microarray, higher = more signal;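 further: score merges 667 nm fluorescence intensity with signal-to-noise per printed feature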
# [17] = probe aShh binding to arrayed compounds – biochemical, biotinylated probe, 635/667 nm fluorescence, primary screen (AID 1114); settings: small-molecule microarray, higher = more signal;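 further: probe is biotin-labelled aShh protein from a stem cell growth factor screen; measures binding of labelled protein to compounds printed on the slide; score merges feature fluorescence at 667 nm with signal-to-noise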
# [18] = probe aNog binding to arrayed compounds – biochemical, biotinylated probe, 635/667 nm fluorescence, primary screen (AID 1115); settings: small-molecule microarray, higher = more signal;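 further: probe is biotinylated aNog protein used at 0.15 µg/mL for 1 h at 4 C; z-score combines 667 nm fluorescence of each spot with its signal to noise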
# [19] = molecular target: Torsin-1A-interacting protein 1 (Homo sapiens) (UniProt Q5JTV8); experiment: compound microarray binding of lysate hLAP1 – cell lysate, small-molecule microarray, COS7 lysate, 635/667 nm fluorescence, primary screen (AID 1116); settings: 635 nm fluorescence, higher = more signal
# [20] = molecular target: Alpha-bungarotoxin (Bungarus multicinctus) (UniProt P60615); experiment: compounds binding labelled alpha-BTX control protein – biochemical, small-molecule microarray, Alexa647 label, 635/667 nm fluorescence, artefact control for SMM control protein annotation, profiling panel (AID 1117); settings: alpha-BTX-A647 binding fluorescence, higher = more signal
# Sequence of Alpha-bungarotoxin (Bungarus multicinctus) (P60615 whole entry, looked up): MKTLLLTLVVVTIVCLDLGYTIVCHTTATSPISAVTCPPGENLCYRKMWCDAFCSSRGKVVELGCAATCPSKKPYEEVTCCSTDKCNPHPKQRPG
# Sequence of Epidermal growth factor receptor (Homo sapiens) (P00533 whole entry, looked up): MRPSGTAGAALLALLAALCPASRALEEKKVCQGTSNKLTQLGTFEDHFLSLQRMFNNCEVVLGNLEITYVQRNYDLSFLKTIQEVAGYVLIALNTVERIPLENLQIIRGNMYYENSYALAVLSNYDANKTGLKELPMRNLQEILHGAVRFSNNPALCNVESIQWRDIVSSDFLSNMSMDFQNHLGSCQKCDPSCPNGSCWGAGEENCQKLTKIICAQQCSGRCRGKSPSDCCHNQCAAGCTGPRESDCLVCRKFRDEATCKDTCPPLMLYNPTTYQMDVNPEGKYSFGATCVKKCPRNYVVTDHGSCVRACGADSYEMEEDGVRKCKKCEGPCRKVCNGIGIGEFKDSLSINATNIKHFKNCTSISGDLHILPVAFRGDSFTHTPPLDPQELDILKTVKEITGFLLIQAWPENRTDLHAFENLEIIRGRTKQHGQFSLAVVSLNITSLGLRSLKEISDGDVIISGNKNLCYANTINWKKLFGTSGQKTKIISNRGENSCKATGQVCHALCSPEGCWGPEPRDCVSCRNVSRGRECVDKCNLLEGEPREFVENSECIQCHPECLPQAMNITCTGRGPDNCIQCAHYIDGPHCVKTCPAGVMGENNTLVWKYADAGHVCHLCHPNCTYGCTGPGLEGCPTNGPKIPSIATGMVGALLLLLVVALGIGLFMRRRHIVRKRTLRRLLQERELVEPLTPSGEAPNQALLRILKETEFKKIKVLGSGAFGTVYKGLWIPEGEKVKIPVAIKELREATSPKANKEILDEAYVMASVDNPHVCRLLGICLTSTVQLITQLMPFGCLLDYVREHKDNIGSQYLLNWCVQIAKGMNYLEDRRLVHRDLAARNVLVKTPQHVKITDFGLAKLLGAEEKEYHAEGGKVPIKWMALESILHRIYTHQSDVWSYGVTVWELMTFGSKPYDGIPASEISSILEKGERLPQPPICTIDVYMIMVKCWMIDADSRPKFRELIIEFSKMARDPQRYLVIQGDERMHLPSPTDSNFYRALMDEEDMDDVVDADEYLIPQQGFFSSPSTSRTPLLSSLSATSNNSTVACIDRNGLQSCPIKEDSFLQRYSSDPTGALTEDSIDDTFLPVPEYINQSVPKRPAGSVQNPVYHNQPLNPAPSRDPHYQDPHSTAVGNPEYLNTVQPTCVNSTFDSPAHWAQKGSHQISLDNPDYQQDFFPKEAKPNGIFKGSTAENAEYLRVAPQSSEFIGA
# Sequence of Left-right determination factor 2 (Homo sapiens) (O00292 whole entry, looked up): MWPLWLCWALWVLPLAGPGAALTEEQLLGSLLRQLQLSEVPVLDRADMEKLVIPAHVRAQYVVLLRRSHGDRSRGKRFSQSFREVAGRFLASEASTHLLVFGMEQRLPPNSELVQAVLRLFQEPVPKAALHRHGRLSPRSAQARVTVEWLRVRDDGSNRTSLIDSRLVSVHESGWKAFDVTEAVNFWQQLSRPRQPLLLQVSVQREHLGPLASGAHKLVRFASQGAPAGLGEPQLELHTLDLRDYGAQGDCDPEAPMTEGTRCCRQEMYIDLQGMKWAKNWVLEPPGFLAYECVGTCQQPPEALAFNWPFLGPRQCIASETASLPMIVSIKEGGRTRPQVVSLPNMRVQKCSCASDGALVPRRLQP
# Sequence of Torsin-1A-interacting protein 1 (Homo sapiens) (Q5JTV8 whole entry, looked up): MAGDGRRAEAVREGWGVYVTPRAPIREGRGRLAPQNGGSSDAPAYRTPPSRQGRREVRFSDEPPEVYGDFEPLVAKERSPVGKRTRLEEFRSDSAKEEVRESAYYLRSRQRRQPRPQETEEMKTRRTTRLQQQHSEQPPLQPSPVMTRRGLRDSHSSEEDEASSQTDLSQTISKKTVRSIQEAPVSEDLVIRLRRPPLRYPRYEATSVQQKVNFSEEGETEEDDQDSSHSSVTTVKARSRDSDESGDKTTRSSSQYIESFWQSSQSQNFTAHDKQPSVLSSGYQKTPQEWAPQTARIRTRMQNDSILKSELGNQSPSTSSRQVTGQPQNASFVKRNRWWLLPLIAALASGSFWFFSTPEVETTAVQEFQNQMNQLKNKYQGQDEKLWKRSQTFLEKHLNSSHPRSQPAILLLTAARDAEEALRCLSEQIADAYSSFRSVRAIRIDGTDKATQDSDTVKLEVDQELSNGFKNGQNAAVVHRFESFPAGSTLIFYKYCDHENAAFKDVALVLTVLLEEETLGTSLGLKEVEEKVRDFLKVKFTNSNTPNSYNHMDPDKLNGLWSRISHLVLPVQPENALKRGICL
# Sequence of Fibroblast growth factor 10 (Homo sapiens) (O15520 whole entry, looked up): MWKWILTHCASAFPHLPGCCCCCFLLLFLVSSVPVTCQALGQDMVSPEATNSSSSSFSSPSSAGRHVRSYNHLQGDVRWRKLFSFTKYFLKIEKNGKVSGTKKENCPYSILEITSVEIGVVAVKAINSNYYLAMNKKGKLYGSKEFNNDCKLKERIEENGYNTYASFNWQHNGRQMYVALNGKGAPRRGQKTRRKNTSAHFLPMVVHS
# Sequence of Dickkopf-related protein 1 (Homo sapiens) (O94907 whole entry, looked up): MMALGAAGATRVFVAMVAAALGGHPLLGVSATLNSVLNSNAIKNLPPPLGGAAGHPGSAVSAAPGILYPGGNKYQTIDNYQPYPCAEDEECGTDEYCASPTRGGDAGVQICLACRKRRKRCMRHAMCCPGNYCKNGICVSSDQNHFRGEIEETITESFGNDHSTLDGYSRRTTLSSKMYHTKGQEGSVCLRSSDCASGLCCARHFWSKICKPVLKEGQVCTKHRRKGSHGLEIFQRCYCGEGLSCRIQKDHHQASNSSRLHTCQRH
# Sequence of Follistatin-related protein 3 (Homo sapiens) (O95633 whole entry, looked up): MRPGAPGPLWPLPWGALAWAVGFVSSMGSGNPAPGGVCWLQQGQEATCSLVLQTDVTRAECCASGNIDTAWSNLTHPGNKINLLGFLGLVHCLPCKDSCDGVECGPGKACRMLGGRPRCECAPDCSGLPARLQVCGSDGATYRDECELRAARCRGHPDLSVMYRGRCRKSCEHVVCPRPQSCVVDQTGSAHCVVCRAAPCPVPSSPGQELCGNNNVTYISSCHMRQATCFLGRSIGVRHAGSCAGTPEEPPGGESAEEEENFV
Structure (SMILES),composite z-score [1],composite z-score [2],composite z-score [3],z-score [4],composite z-score [5],composite z-score [6],composite z-score [7],composite z-score [8],composite z-score [9],composite z-score [10],composite z-score [11],z-score [12],composite z-score [13],composite z-score [14],composite z-score [15],composite z-score [16],composite z-score [17],composite z-score [18],composite z-score [19],composite z-score [20]
CCC(=O)[C@@]1(O)C(=O)N2C(=C3C(=O)OCC[C@@H]31)N(Cc1ccccc1)C(C)=C(C(=O)OC)[C@H]2c1ccccc1,0.413,-0.302,-0.624,0.501 (inactive),0.241,0.554,0.43,0.429,0.873,-0.0748,0.403,0.0779,0.366,-0.368,-0.478,0.0108,-0.221,-0.369,0.478,-0.0321
CO[C@H]1COC(=O)[C@H](C)NC(=O)CC=C[C@@H](C)[C@H](OC)COC(=O)[C@@H](OCc2ccccc2)C=C[C@@H]1C,0.68,-0.747,-1.33,-0.00187 (inactive),0.0389,0.362,0.475,0.492,0.834,1.34,-0.112,-0.339,0.591,-0.306,-1.32,-0.233,-0.279,0.0021,0.129,-0.233
CO[C@H]1COC(=O)CCC[C@@H](C)[C@H](OC)COC(=O)[C@@H]2CCCN2C(=O)CC=C[C@@H]1C,1.78,-0.313,-0.959,-0.599 (inactive),0.269,0.482,0.802,1.02,1.16,1.26,-1.68,-2.06,1.18,-0.984,-1.72,-0.236,-0.0533,-0.0553,1.09,0.199
C[C@H]1CC[C@H]2C(=O)OC(CO)CN2[C@@H]1c1ccc(Br)cc1 (stereo not given in full),-0.273,-0.28,-0.0574,-0.522 (inactive),0.0323,-0.536,0.242,-0.34,-0.241,0.757,-0.558,-0.125,0.137,-0.201,-0.607,-0.0778,0.0284,-0.178,-0.303,0.867
C=CC[C@@H]1C=C[C@H](ON=C(C)CCC(=O)OC[C@H]2O[C@H](C#Cc3ccccc3)C=C[C@@H]2Oc2ccc(C)cc2)[C@@H](CO)O1,1.19,-0.0927,-0.515,-0.439 (inactive),1.16,1.01,0.298,1.04,0.606,-0.117,1.42,0.568,0.605,0.759,0.188,-0.0236,0.0639,-0.0463,0.728,0.742
COC(=O)CC=C[C@H](C)[C@@H](OCc1cccc(Br)c1)[C@@H](C)[C@H](OC)C1CCCCC1,0.242,-0.462,-0.233,-0.256 (inactive),-0.0117,-1.16,0.153,-0.449,0.515,1.34,-0.835,-0.291,0.388,-0.893,-1.07,-0.0944,-0.282,-0.449,-0.343,-0.308
O=C1CCCC=C1C(CCc1ccccc1)OC(=O)c1ccc(Br)cc1 (stereo not given),-0.258,-0.0892,-0.442,-0.173 (inactive),0.146,-0.61,0.362,0.283,0.422,0.608,-2.1,1.15,0.572,-1.11,-0.622,-0.124,-0.147,-0.348,-0.108,-0.334
CCCNC(=O)OC[C@H]1O[C@H](CCON=C(C)CCC(=O)OC[C@H]2O[C@H](c3ccccc3)C=C[C@@H]2Oc2ccc(OC)cc2)C=C[C@@H]1Oc1ccc(OC)cc1,0.452,-0.183,-0.207,0.358 (inactive),-0.445,-1.49,-0.239,-0.31,0.0289,0.844,-0.996,-1.17,-0.126,-0.449,-0.678,-0.0685,-0.138,-0.0039,0.23,-0.183
CC[C@@H](c1ccccc1)n1c(=O)n2n(c1=O)[C@H]1[C@H](O)[C@@H]3O[C@@H]3C(=NOC[C@@H](O)COCc3ccco3)[C@H]1CC2,1.27,-0.455,-0.773,3.16 (inactive),0.145,-0.693,-0.264,-0.378,0.239,1.09,-0.629,-2.55,0.0632,-1.26,-1.51,-0.145,-0.276,0.618,-0.298,-0.201
CC(C)CON=C1C[C@@H](O)[C@@H](O)[C@@H]2[C@@H]3C(=O)N(Cc4ccc5c(c4)OCO5)C(=O)[C@@H]3CC[C@H]12,0.191,-0.222,-0.608,0.31 (inactive),1.14,0.589,0.216,0.671,0.178,-0.374,1.33,-1.24,0.375,-0.382,-0.576,0.0044,-0.291,-0.467,0.54,0.411
O=C(NN=C1C[C@@H](O)[C@@H](O)[C@@H]2[C@@H]3C(=O)N(C[C@@H]4CCCO4)C(=O)[C@@H]3CC[C@@H]12)OCc1ccccc1,0.789,-0.32,-0.916,-1.03 (inactive),0.127,1.09,0.509,0.0972,0.486,0.781,0.457,0.246,0.686,-0.817,-1.51,-0.243,0.111,-0.139,-0.306,-0.421
O=C1[C@H]2[C@H]3[C@H](O)[C@H](O)CC(=NOC[C@@H](O)COCc4ccco4)[C@H]3CC[C@H]2C(=O)N1Cc1ccccc1,0.467,-0.49,-0.964,-0.907 (inactive),0.378,0.0077,0.522,0.404,0.901,0.764,-1.01,-0.523,0.665,-0.684,-1.22,-0.18,-0.27,0.0444,-0.193,-0.309
